FLuc counter: qHTS profiling assay for firefly luciferase inhibitor/activator using purifed enzyme and Km concentrations of substrates (counterscreen for miR-21 project) | Luciferin 4-monooxygenase (Photinus pyralis), P08659 | purified FLuc, Km substrates, luminescence inhibition | Potency, µM (doses to about 57.5 µM), inactives show at the top dose activity change, negative = inhibition, actives largely listed as inhibitors | 360,000 compounds, 6.9% hits | AID 588342, 2011;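 also: plate controls were vehicle for no effect and reference inhibitor for full effect; nearly all actives have a fitted effect of over 55% in size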
Target sequence (P08659 whole entry, looked up): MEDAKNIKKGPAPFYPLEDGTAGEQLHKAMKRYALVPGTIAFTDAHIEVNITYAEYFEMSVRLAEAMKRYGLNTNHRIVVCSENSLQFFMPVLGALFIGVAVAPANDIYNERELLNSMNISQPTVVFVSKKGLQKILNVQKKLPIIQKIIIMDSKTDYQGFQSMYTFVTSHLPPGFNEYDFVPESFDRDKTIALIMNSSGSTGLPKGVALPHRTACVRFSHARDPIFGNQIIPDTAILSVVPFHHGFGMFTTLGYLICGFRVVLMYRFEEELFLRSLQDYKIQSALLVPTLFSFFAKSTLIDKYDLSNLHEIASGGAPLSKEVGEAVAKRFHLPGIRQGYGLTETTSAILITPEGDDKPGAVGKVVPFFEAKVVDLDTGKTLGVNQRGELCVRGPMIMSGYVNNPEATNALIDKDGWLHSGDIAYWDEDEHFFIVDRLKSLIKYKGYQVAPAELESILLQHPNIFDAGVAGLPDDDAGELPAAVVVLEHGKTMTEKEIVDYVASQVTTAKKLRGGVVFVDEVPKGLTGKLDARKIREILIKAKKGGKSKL
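Purified P. pyralis luciferase (10nM final) with 10uM D-luciferin and 10uM ATP (Km levels) in 50mM Tris acetate pH 7.5, 10mM Mg acetate, 0.01% Tween-20, 0.05% BSA; qHTS 6-point titration, ~60 µM downward; luminescence read.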
SMN2 splice up: qHTS Assay for Enhancers of SMN2 Splice Variant Expression. 210,000 compounds, 2.8% hits. Potency, µM (series often up to 46.1 µM), for the others: at the highest dose activity change, positive = activation, actives largely listed as activators. HEK293 SMN2-luciferase splicing reporter, luminescence, 30-36 h. AID 1458, 2008; also: % of control where 0% means no effect; nearly all actives have a fitted effect of over 55% in size
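qHTS luciferase splicing reporter: luminescence rises when SMN2 exon 7 is included in transfected HEK293 cells. Compound exposure lasted 30-36 h at 37C, with 4.5 mM final sodium butyrate as control, followed by a ONE-Glo read.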
ELG1 genotox: qHTS screen for small molecules that induce genotoxicity in human embryonic kidney (HEK293T) cells expressing luciferase-tagged ELG1; HEK293T ELG1-luciferase reporter, luminescence, 16 h; Potency, µM (top dose mostly 46 µM), for the others: at the highest dose activity change, positive = activation, actives largely listed as activators; 330,000 compounds, 1.3% hits; AID 504466, 2011; also: % of control where 0% means no effect; nearly all actives have a fitted effect of over 60% in size
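ELG1-luciferase HEK293T cells, 2,000/well; compound pinned in; 16 hr, 37 °C, 5% CO2; ONE-Glo, 30 min RT; luminescence on CCD imager.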
Rab9 prom act: qHTS Assay for Rab9 Promoter Activators. 320,000 compounds, 2.8% hits. Potency, µM (series often up to 9.22 µM), inactives show at the top dose activation, negative = inhibition, usual class: activators. AID 485297, 2010. Huh7 Rab9 promoter-luciferase reporter, luminescence, 24 h; also: % of control where 0% means no effect; nearly all actives have a fitted effect of over 60% in size
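Luciferase signal after 10 min detection reagent at ambient indicates Rab9 promoter upregulation; stably transfected Huh7 cells were treated 24 h with compound in DMSO at 37 °C, 5% CO2.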
NPC1 promoter act: qHTS Assay for NPC1 Promoter Activators; Potency, µM (doses to about 9.22 µM), for the others: top-dose activation, usual class: activators; Huh7 NPC1 promoter luciferase reporter, 24 h; 320,000 compounds, 2.4% hits; also: % of control where 0% means no effect; nearly all actives have a fitted effect of over 60% in size
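Quantitative HTS used a cell-based reporter: Huh7 cells stably bearing the NPC1 promoter upstream of luciferase were treated with compounds for 24 h, and promoter activation was read as luminescence.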
The depositor's hits bear a star; ? = inconclusive; · = no result given; [ ] = dose if it differs, or a comment. Most compounds without a hit are left out; they make up all but 7.5% or so of the library. Calls follow the shape of the dose curve; as a rule, active = well fitted curve in the direction sought with a large enough effect; inconclusive = small, poorly fitted or top-dose-only effect, or another doubt; inactive = no such curve, though single readings can be large; an effect the other way counts as inactive or inconclusive. Potency is read from the fitted curve at half-maximal effect.

SMILES	FLuc counter	SMN2 splice up	ELG1 genotox	Rab9 prom act	NPC1 promoter act
CC1CCc2nc(NC(=O)c3ccco3)sc2C1 (configuration not stated)	0.3µM*	-25%	?	0.28µM*	0.45µM*
COc1cccc(/C=N/NC(=O)CCCc2ccc(OC)c(C)c2)c1	19µM*	-16%	-1%	-2%	-1%
O=C(CN1C(=O)NC2(CCCC2)C1=O)N1CCN(c2ccccc2O)CC1	-1%	·	0%	0%	-1%
O=C(O)c1ccccc1C(=O)c1cccc2ccccc12	1%	·	-4%	-3%	-3%
Cc1ccccc1OCc1nc2ccccc2[nH]1	4.8µM*	·	?	1.8µM*	?
O=C(Nc1ccccc1O)c1c(O)c2c([nH]c1=O)CCCC2	7.6µM*	18µM*	?	3.5µM*	?
Cc1ccc(-c2cc(C(=O)NN=C3CCCC3)c3ccccc3n2)cc1	4.3µM*	-12%	3%	-4%	0%
CC(=O)Nc1nc(C)c(-c2csc(Nc3cccc([N+](=O)[O-])c3)n2)s1	-12%	-33%	-12%	-17%	-11%
COc1cc(O)oc1C=Nc1ccc(Oc2ccccc2)cc1	15µM*	-23%	16%	?	?
COc1ccc(CN(C(=O)c2ccc(C)cc2)c2cccc(N)c2)cc1	-7%	·	-3%	1%	-4%
NC1(C(=O)O)C[C@H](C(=O)O)[C@H](C(=O)O)C1 (some centres not stated)	·	-5%	·	·	·
Cc1c(CC(=O)N[C@@H](C)C(=O)O)c(=O)oc2cc3occ(-c4ccccc4)c3cc12	21µM*	·	-6%	-2%	-1%
O=C1NN(c2ccc(Cl)c(Cl)c2)C(=O)/C1=C/c1ccc(-c2ccccc2C(=O)O)o1	?	·	1%	-4%	-3%
O=C(O)c1cn(-c2ccccc2)nc1-c1ccc(F)cc1	?	·	0%[9.26 µM]	1%	-2%
COc1cc(OC)c(NS(=O)(=O)c2cc(Br)cnc2N)cc1Cl	1%	·	0%	0%	4%
CC(C)(C)C(=O)OC/C(N)=N/OC(=O)c1ccc(Cl)c(Cl)c1	?	·	-3%	0%	0%
CC(C)(C)c1csc(NC(=O)Cc2cccs2)n1	15µM*	-25%	6%	16%	0%
O=C(O)CNC(=O)c1ccc([N+](=O)[O-])cc1	·	7%	·	·	·
CCC(CC)C(=O)NCCc1cc2cc(C)c(C)cc2[nH]c1=O	0%	15%	-9%	-4%	-5%
CCOc1ccc2nc(N3CCC(C(=O)Nc4ccccc4CC)CC3)sc2c1	-12%	22%	·	·	·
CCCCC(=O)Nc1cc(C)c(O)c(-c2nc3ncccc3o2)c1	1%	12%	·	·	·
COCCNC(=O)c1ccc2c3n(nc2c1)-c1ccc(C)cc1CO3	6.7µM*	·	?	1.1µM*	0.71µM*
N#Cc1cc2c(nc1SCc1nc3ccccc3[nH]1)CCC2	1.3µM*	8.9µM*	?	0.71µM*	0.32µM*
Cc1ccc(OCC(=O)NN=C2c3ccccc3-c3ccccc32)cc1	4%	-14%	1%	5%	-5%
COc1ccc(N(C)C(=O)c2cc3c(s2)-c2c(C)cccc2OC3)c(OC)c1	-5%	-31%	-7%	0%	0%
SMILES	FLuc counter	SMN2 splice up	ELG1 genotox	Rab9 prom act	NPC1 promoter act
Cc1ccc(-n2nc3c(=O)n(CC(=O)NCc4ccc(C)o4)nc(C)c3c2C)cc1	0%	·	4%	3%	-4%
COc1cccc(/C=C/C(=O)Nc2ccc3nc4n(c(=O)c3c2)CCCC4)c1OC	12µM*	·	-11%	9%	5%
CCN1CCN(Cc2ccc(NC(=O)c3cc(NC(=O)C(=O)c4c[nH]c5ccccc45)cc(OC)c3)cc2C(F)(F)F)CC1	9.5µM*	·	-16%	-4%	-5%
CCOc1ccc(N(C(=O)c2ccc(OC)cc2)S(=O)(=O)c2ccc3c(c2)n(C)c(=O)n3C)cc1	-6%	-8%	·	·	·
CC(C)n1cnnc1SCC(=O)NCC(=O)Nc1ccc(F)cc1	3%	·	-1%	14%	5%
CC1CCCN(c2ncnc3c2cnn3-c2ccccc2)C1 (configuration not stated)	0.19µM*	·	?	0.14µM*	0.35µM*
O=C(Nc1nc2ccccc2[nH]1)c1ccc(F)cc1	1.1µM*	14µM*	?	0.32µM*	0.45µM*
Cc1cccc(C(=O)OC(C)C(=O)Nc2ccc(S(=O)(=O)Nc3ncccn3)cc2)c1C (configuration not stated)	0%	·	1%	1%	-2%
COc1ccc(CC2S/C(=N/N=C/c3ccccc3O)NC2=O)cc1 (configuration not stated)	?	·	-8%	-2%	-2%
O=S(=O)(CCc1ccccc1)c1nnnn1-c1ccccc1	·	2%	·	·	·
COc1ccc(-n2ncc3c(N4CCC(C)CC4)ncnc32)cc1	0.54µM*	·	0.26µM*	0.1µM*	0.11µM*
Cc1cccc(NC(=O)c2ccc(-c3ccccc3)s2)c1	2.4µM*	?	·	·	·
COc1ccc(OC)c(-c2nn(-c3ccccc3)cc2C(=O)N2CCc3ccccc3C2)c1	2%	·	0%	1%	-2%
O=C(O)/C=C/c1cn(-c2ccccc2)nc1-c1cccc([N+](=O)[O-])c1	?	·	3%	-10%	-2%
COc1ccc(/C=C/C(=O)Nc2cc(-c3nc4ccccc4o3)ccc2OC)cc1	?	-8%	·	·	·
CC1CCCN(c2ncnc3c2cnn3-c2ccc(F)cc2)C1 (configuration not stated)	0.17µM*	·	·	·	·
O=C(Nc1cccc(C(F)(F)F)c1)c1cc(-c2ccc(F)cc2)on1	?	11%	?	-3%	-1%
CC(=O)OCC(=O)c1c[nH]c2ccccc12	-16%	-1%	1%	0%	4%
Cc1ccc(CNC(=O)CCCCCNC(=O)N2CCn3c2nc2ccccc23)cc1	15µM*	·	0%	-1%	-2%
Cc1ccc(C)c(CN2C(=O)c3ccccc3S(=O)(=O)c3ccc(C(=O)NCCC4=CCCCC4)cc32)c1	-2%	7%	·	·	·
O=C(NCCc1ccccc1)c1ccc(Cn2c(SCc3ccccc3F)nc3cccnc32)cc1	5.4µM*	·	·	·	·
Clc1ccc(-c2nnc(-c3ccco3)o2)cc1	12µM*	?	?	2.8µM*	3.5µM*
O=C(Nc1ccc2c(c1)OCO2)C1COc2ccccc2O1 (configuration not stated)	17µM*	?	?	2.8µM*	?
COC(=O)c1ccsc1NC(=O)c1ccc2c(c1)OCCO2	19µM*	·	14%	17%	-1%
